# High-throughput results from PubChem BioAssay.
# JMJD2A Tudor inh: qHTS Assay for Inhibitors of JMJD2A-Tudor Domain; AlphaScreen JMJD2A-Tudor / H3K4me3 peptide binding; hit rate 4.4% among 390,000; Lysine-specific demethylase 4A (Homo sapiens), O75164; Potency, µM (highest dose often 114 µM), for inactives: at the highest dose activity change, negative = inhibition, most hits filed as inhibitors; also: % is scaled to controls: 0 for no effect and ±100 for the full control effect; nearly all actives have a fitted effect of over 50% in size
# PLK1 PBD block: qHTS for Inhibitors of PLK1-PDB (polo-like kinase 1 - polo-box domain): Primary Screen. hit rate 2.8% among 360,000. AID 720504, 2013. Plk1 PBD binding of FITC phosphopeptide, fluorescence polarization. Potency, µM, without a hit: max response, negative = inhibition, most hits filed as inhibitors. Serine/threonine-protein kinase PLK1 (Homo sapiens), P53350; also: series mostly up to about 57 µM; % is scaled to controls: 0 for no effect and ±100 for the full control effect; nearly all actives have a fitted effect of over 65% in size
# G9a inh: qHTS Assay for Inhibitors of Histone Lysine Methyltransferase G9a; hit rate 8.8% among 350,000; AID 504332, 2011; G9a H3K9 monomethylation, AlphaScreen, 2 h; Potency, µM (titrated, usually from 102 µM), for inactives: at the highest dose activity, negative = inhibition, actives largely listed as inhibitors; Histone-lysine N-methyltransferase EHMT2 (Homo sapiens), Q96KQ7; also: % is scaled to controls: 0 for no effect and ±100 for the full control effect; nearly all actives have a fitted effect of over 75% in size
# Target sequence (Q96KQ7 913-1193 limits assumed): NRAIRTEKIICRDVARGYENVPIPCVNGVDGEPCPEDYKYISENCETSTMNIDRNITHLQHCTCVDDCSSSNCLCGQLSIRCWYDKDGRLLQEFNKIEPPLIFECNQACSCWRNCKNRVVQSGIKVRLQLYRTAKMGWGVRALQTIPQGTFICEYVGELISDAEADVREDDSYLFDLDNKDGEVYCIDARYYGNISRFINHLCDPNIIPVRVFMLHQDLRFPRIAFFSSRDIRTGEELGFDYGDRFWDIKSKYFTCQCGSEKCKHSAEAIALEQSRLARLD
#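 Chemiluminescent proximity detection of H3K9 monomethylation, read after 10 min bead incubation in the dark. Reaction: 20 nM G9a, 500 nM biotin-H3K9 peptide, 20 uM SAM cofactor, 2 h, room temperature, following 15 min enzyme-compound preincubation.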
# Sfp inh: qHTS Assay for Inhibitors of Bacillus subtilis Sfp phosphopantetheinyl transferase (PPTase). Biochemical Sfp PPTase activity, qHTS. Potency, µM, without a hit: largest response in the series, negative = inhibition, most hits filed as inhibitors. hit rate 3.5% among 310,000;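 also: the enzyme is Sfp with the accession as filed and its product quenches rhodamine fluorescence; 0% = enzyme reaction without inhibitor and -100% = no enzyme wells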
#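 With Hepes-Na pH 7.6 buffer containing 10 mM MgCl2, Sfp (15 nM) modified BHQ-2-YbbR (12.5 uM) using rhodamine-CoA (5 uM). Two reads 30 minutes apart at 525/598 nm yielded each well's rate.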
# BAZ2B inh: qHTS Assay for Inhibitors of BAZ2B. Bromodomain adjacent to zinc finger domain protein 2B (Homo sapiens), Q9UIF8. AlphaScreen BAZ2B-H3K14Ac peptide displacement. Potency, µM (highest dose often 114 µM), without a hit: at the top dose activity change, negative = inhibition, usual class: inhibitors. hit rate 4.4% among 360,000; also: % is scaled to controls: 0 for no effect and ±100 for the full control effect; nearly all actives have a fitted effect of over 60% in size
#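 AlphaScreen displacement of biotin-H3(5-23)K14Ac peptide (50 nM final) from BAZ2B (50 nM final) in PBS pH 7.4, 0.01% Tween-20; complex preformed 30 min RT, then compounds (top 110 uM) 30 min RT, beads 20 min dark.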
# HP1b binding inh: HTS for Inhibitors of HP1-beta Chromodomain Interactions with Methylated Histone Tails; Potency, µM (highest dose often 114 µM), for the others: top-dose activity change, negative = inhibition, actives largely listed as inhibitors; Chromobox protein homolog 1 (Homo sapiens), P83916; AlphaScreen HP1-beta / biotin-H3K9me3 peptide binding; hit rate 0.56% among 390,000; AID 540317, 2011; also: nearly all actives have a fitted effect of over 70% in size
# Target sequence (P83916 whole entry, looked up): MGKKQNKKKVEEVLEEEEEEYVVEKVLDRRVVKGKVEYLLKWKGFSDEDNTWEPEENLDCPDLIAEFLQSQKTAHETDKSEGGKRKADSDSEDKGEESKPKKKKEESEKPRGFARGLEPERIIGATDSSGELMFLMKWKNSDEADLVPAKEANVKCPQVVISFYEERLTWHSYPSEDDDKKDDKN
#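 Compound inhibition of the preformed complex between 50 nM HP1-beta and 50 nM biotinylated H3K9me3 peptide was read by AlphaScreen. Buffer was PBS pH 7.4 with 0.01% Tween-20. Incubations ran 30 min at room temperature, with 10 ug/mL donor/acceptor beads.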
# Numbers without * were called inactive; ? = inconclusive; . = not tested or not shown; ! = not confirmed by another sample; [ ] = remark or other dose. This is a sample that favours compounds with a hit; in the whole collection about 12% have one here. Calls follow the shape of the dose curve; as a rule, active = well fitted curve in the direction sought with a large enough effect; inconclusive = small, poorly fitted or top-dose-only effect, or another doubt; inactive = no such curve, though single readings can be large; an effect the other way counts as inactive or inconclusive. Potency is read from the fitted curve at half-maximal effect.
SMILES,JMJD2A Tudor inh,PLK1 PBD block,G9a inh,Sfp inh,BAZ2B inh,HP1b binding inh
CCc1cccc(NC(=O)Cn2c(=O)n(CC3CCC(C(=O)NCCc4ccccc4)CC3)c(=O)c3ccccc32)c1 (stereo not given),-12%,.,-23%[59 µM],.,-6%,30%
Cc1nc(SCc2ccc(OCCC(C)C)cc2)n[nH]1,-15%,-6%,50µM*,6%,-15%,29%
c1ccc(COc2cccc(CNCc3cccnc3)c2)cc1,?,-18%,?,-7%,50µM*,19%
Cn1c(=O)[nH]c(=O)c2c1nc([N+](=O)[O-])n2Cc1ccccc1,-16%,2.4µM*,-7%,-15%,3%,30%
CC(=O)Nc1sc2c(c1CN1CCCC1)CCCC2,-19%,-3%,?,14%,0%,-3%
COC(=O)[C@@]1(Cc2ccc(OC)cc2)[C@@H]2[C@@H](CC(=O)[C@H]2CC(=O)C(=O)N2CCCC2)CN1C(=O)c1ccccc1,.,.,.,12%,.,.
Cc1c(C)n(C)c2ccc(C(=O)N3CCN(c4ccccc4)CC3)cc12,35µM*,-2%,45µM*,-9%,40µM*,?
O=C(c1ccco1)N1CCN(C/C=C/c2ccccc2)CC1,-14%[11.4 µM],30µM*,56µM*,-3%,4%,0%
Cc1noc(C)c1COc1cccc(C(=O)Nc2ccc(OCc3ccccc3)cc2)c1,7%,0%,-2%,0%,-1%,36%
Cc1ccc(SCCC(=O)OC(C(=O)NC(N)=O)C(C)C)cc1 (stereo not given),11µM*,?,?,-15%,2%,-13%
C[C@@H](N)C1CCC(C(=O)Nc2ccncc2)CC1 (stereo not given in full),.,.,30µM*!,19%,.,.
Cc1cc(NC(=O)c2ccc(-c3ccc(Br)cc3)o2)cc(-c2nc3ncccc3o2)c1O,-9%,.,10%[59 µM],.,-15%,36%
S=c1[nH]nc(C2CCCCC2)n1/N=C/c1ccco1,13µM*,-18%,1.4µM*,-2%,-9%,-5%
COc1ccc(NS(=O)(=O)c2ccc(N3CCCC3)c(NC(=S)Nc3cccc(C)c3C)c2)cc1,56µM*,3.8µM*,1.3µM*,13µM*,?,?
CC(C)C(=O)NN(C(=O)C(C)C)c1nc2ccccc2s1,-1%,0%,12%,22%,-3%,28%
Cc1cccn2c(=O)c3cc(S(=O)(=O)c4ccccc4)c(=N)n(Cc4ccco4)c3nc12,-6%,-4%,-46%,56µM*,-24%,24%
CC1=NOC(=O)/C1=C/c1ccc(N(C)C)cc1,-34%,?,?,4%,-36%,14%
COc1ccc(Cl)cc1NC(=O)NN1CCN(C)CC1,3%,2%,50µM*,5%,50µM*,36%
NCCCC[C@H](NC(=O)CNC(=O)[C@@H]1CCCN1C(=O)[C@H](Cc1ccc(O)cc1)NC(=O)CN)C(=O)N[C@@H](Cc1ccccc1)C(=O)O,.,.,.,4%,.,.
O=C(O)c1cccc(CSc2nc(-c3ccccc3)cc(C(F)(F)F)n2)c1,-5%,?,13%,-16%,2%,19%
Cc1cc(C)n(-c2nnc(C)n2/N=C/c2cc(Br)ccc2OCc2ccccc2)n1,-32%,-21%,?,28µM*,-38%,8%
Cc1cccc(-c2nc(Nc3ccc(N4CCOCC4)cc3)c3ccccc3n2)c1,40µM*,-1%,7.1µM*,2%,25µM*,-35%
COC(=O)c1ccccc1NC(=S)NC(=O)c1ccc2ccccc2c1,?,?,-18%[59 µM],?,?,?
